Test results published in PMC5540273 (PLoS ONE, 2017).

Tests used:
Conditions in all cases: concentration: 1 μM, replicates: in singlicate; n = 1
[1] = test system: TAOK3
[2] = test system: TBK1
[3] = test system: TEC
[4] = test system: TESK1
[5] = test system: TGFBR1
[6] = test system: TGFBR2
[7] = test system: TIE1
[8] = test system: T1, TIE2
T1 construct: gene TEK

[9] = test system: TLK1
[10] = test system: TLK2
[11] = test system: TNIK
[12] = test system: TNK1
[13] = test system: TNK2
[14] = test system: TNNI3K
[15] = test system: T2, TRKA
T2 construct: gene NTRK1

[16] = test system: TRKB
[17] = test system: T3, TRKC
T3 construct: gene NTRK3

[18] = test system: TRPM6
[19] = test system: TSSK1B
[20] = test system: TSSK3
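Further: KINOMEscan kinase panel screen.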

Structure (SMILES): COc1ccccc1CNC(=O)c1cc(C(=O)c2ccccc2C)c[nH]1 [GSK364507]
- %Inh [1]: 0%
- %Inh [2]: 19%
- %Inh [3]: 0%
- %Inh [4]: 36%
- %Inh [5]: 9%
- %Inh [6]: 0%
- %Inh [7]: 0%
- %Inh [8]: 0%
- %Inh [9]: 0%
- %Inh [10]: 0%
- %Inh [11]: 0%
- %Inh [12]: 0%
- %Inh [13]: 17%
- %Inh [14]: 0%
- %Inh [15]: 0%
- %Inh [16]: 24%
- %Inh [17]: 2%
- %Inh [18]: 21%
- %Inh [19]: 16%
- %Inh [20]: 6%

Structure (SMILES): COc1ccc(Nc2nccc(-c3cccc(NC(=O)c4cc5cc(F)ccc5[nH]4)c3)n2)cc1 [GSK1229782]
- %Inh [1]: 0%
- %Inh [2]: 24%
- %Inh [3]: 19%
- %Inh [4]: 34%
- %Inh [5]: 17%
- %Inh [6]: 10%
- %Inh [7]: 0%
- %Inh [8]: 17%
- %Inh [9]: 4%
- %Inh [10]: 0%
- %Inh [11]: 84%
- %Inh [12]: 0%
- %Inh [13]: 16%
- %Inh [14]: 0%
- %Inh [15]: 52%
- %Inh [16]: 36%
- %Inh [17]: 47%
- %Inh [18]: 33%
- %Inh [19]: 22%
- %Inh [20]: 35%

Structure (SMILES): CN(C)CCN(C)C(=O)c1cc(-c2ccncc2)c(-c2ccc(Cl)c(O)c2)o1.Cl.Cl [SB-710397]
- %Inh [1]: 0%
- %Inh [2]: 0%
- %Inh [3]: 6%
- %Inh [4]: 43%
- %Inh [5]: 0%
- %Inh [6]: 72%
- %Inh [7]: 7%
- %Inh [8]: 0%
- %Inh [9]: 0%
- %Inh [10]: 0%
- %Inh [11]: 51%
- %Inh [12]: 2%
- %Inh [13]: 0%
- %Inh [14]: 17%
- %Inh [15]: 0%
- %Inh [16]: 43%
- %Inh [17]: 35%
- %Inh [18]: 27%
- %Inh [19]: 24%
- %Inh [20]: 24%

Structure (SMILES): Cc1cc(-c2ccc3c(c2)CC[C@@H](N[C@@H](C)c2ccccc2)C3)cnc1N.Cl [GW412617]
- %Inh [1]: 14%
- %Inh [2]: 11%
- %Inh [3]: 1%
- %Inh [4]: 11%
- %Inh [5]: 0%
- %Inh [6]: 20%
- %Inh [7]: 35%
- %Inh [8]: 0%
- %Inh [9]: 4%
- %Inh [10]: 0%
- %Inh [11]: 45%
- %Inh [12]: 0%
- %Inh [13]: 12%
- %Inh [14]: 27%
- %Inh [15]: 82%
- %Inh [16]: 10%
- %Inh [17]: 8%
- %Inh [18]: 16%
- %Inh [19]: 37%
- %Inh [20]: 19%

Structure (SMILES): COc1ccc(Nc2nccc(NCCNC(=O)Nc3ccccc3F)n2)cc1 [GSK1379901]
- %Inh [1]: 0%
- %Inh [2]: 21%
- %Inh [3]: 12%
- %Inh [4]: 44%
- %Inh [5]: 3%
- %Inh [6]: 0%
- %Inh [7]: 0%
- %Inh [8]: 0%
- %Inh [9]: 0%
- %Inh [10]: 0%
- %Inh [11]: 0%
- %Inh [12]: 0%
- %Inh [13]: 31%
- %Inh [14]: 14%
- %Inh [15]: 0%
- %Inh [16]: 0%
- %Inh [17]: 18%
- %Inh [18]: 11%
- %Inh [19]: 0%
- %Inh [20]: 7%

Structure (SMILES): Nc1nc(-c2nccs2)c(-c2ccnc3ccccc23)s1 [GW693542]
- %Inh [1]: 0%
- %Inh [2]: 5%
- %Inh [3]: 16%
- %Inh [4]: 26%
- %Inh [5]: 27%
- %Inh [6]: 55%
- %Inh [7]: 26%
- %Inh [8]: 0%
- %Inh [9]: 0%
- %Inh [10]: 0%
- %Inh [11]: 10%
- %Inh [12]: 0%
- %Inh [13]: 24%
- %Inh [14]: 4%
- %Inh [15]: 0%
- %Inh [16]: 0%
- %Inh [17]: 23%
- %Inh [18]: 4%
- %Inh [19]: 16%
- %Inh [20]: 79%

Structure (SMILES): Cc1csc(-c2nc(Nc3ccncc3)c3ccccc3n2)n1 [GW869640]
- %Inh [1]: 29%
- %Inh [2]: 37%
- %Inh [3]: 9%
- %Inh [4]: 13%
- %Inh [6]: 88%
- %Inh [7]: 36%
- %Inh [8]: 21%
- %Inh [9]: 0%
- %Inh [10]: 1%
- %Inh [11]: 50%
- %Inh [12]: 21%
- %Inh [13]: 0%
- %Inh [14]: 18%
- %Inh [15]: 44%
- %Inh [16]: 12%
- %Inh [17]: 22%
- %Inh [18]: 44%
- %Inh [19]: 0%
- %Inh [20]: 23%

Structure (SMILES): Cc1cccc(-c2nc(-c3ccc(S(C)(=O)=O)cc3)sc2-c2ccnc(NCCc3ccccc3)c2)c1
- %Inh [1]: 0%
- %Inh [2]: 24%
- %Inh [3]: 0%
- %Inh [4]: 11%
- %Inh [5]: 26%
- %Inh [6]: 0%
- %Inh [7]: 14%
- %Inh [8]: 19%
- %Inh [9]: 6%
- %Inh [10]: 4%
- %Inh [11]: 10%
- %Inh [12]: 0%
- %Inh [13]: 0%
- %Inh [14]: 0%
- %Inh [15]: 0%
- %Inh [16]: 0%
- %Inh [17]: 15%
- %Inh [18]: 0%
- %Inh [19]: 0%
- %Inh [20]: 0%

Structure (SMILES): O=C(Nc1ccc2c(c1)OCO2)NC1CCN(c2ccnc(Nc3ccc(F)cc3)n2)C1 (stereo not drawn) [GSK1379724]
- %Inh [1]: 0%
- %Inh [2]: 0%
- %Inh [3]: 7%
- %Inh [4]: 32%
- %Inh [5]: 28%
- %Inh [6]: 0%
- %Inh [7]: 0%
- %Inh [8]: 0%
- %Inh [9]: 0%
- %Inh [10]: 0%
- %Inh [11]: 0%
- %Inh [12]: 16%
- %Inh [13]: 10%
- %Inh [14]: 0%
- %Inh [15]: 0%
- %Inh [16]: 19%
- %Inh [17]: 57%
- %Inh [18]: 8%
- %Inh [19]: 0%
- %Inh [20]: 18%

Structure (SMILES): O=C1NC(=O)C(N2CCc3ccccc32)=C1c1ccccc1Cl [SB-373598]
- %Inh [1]: 15%
- %Inh [2]: 19%
- %Inh [3]: 0%
- %Inh [4]: 27%
- %Inh [5]: 9%
- %Inh [6]: 10%
- %Inh [7]: 13%
- %Inh [8]: 6%
- %Inh [9]: 8%
- %Inh [10]: 4%
- %Inh [11]: 5%
- %Inh [12]: 3%
- %Inh [13]: 11%
- %Inh [14]: 4%
- %Inh [15]: 22%
- %Inh [16]: 0%
- %Inh [17]: 4%
- %Inh [18]: 11%
- %Inh [19]: 8%
- %Inh [20]: 18%

Structure (SMILES): Cl.NC(=O)c1cccc(Nc2nccc(Nc3ccc(Oc4cccc(Cl)c4)c(Cl)c3)n2)c1 [GW659008]
- %Inh [1]: 0%
- %Inh [2]: 7%
- %Inh [3]: 10%
- %Inh [4]: 40%
- %Inh [5]: 0%
- %Inh [6]: 12%
- %Inh [7]: 12%
- %Inh [8]: 1%
- %Inh [9]: 0%
- %Inh [10]: 0%
- %Inh [11]: 2%
- %Inh [12]: 77%
- %Inh [13]: 29%
- %Inh [14]: 4%
- %Inh [15]: 0%
- %Inh [16]: 0%
- %Inh [17]: 0%
- %Inh [18]: 13%
- %Inh [19]: 0%
- %Inh [20]: 4%
